# Calls of active or inactive are those of the source. The calls were made as follows: active = hit-call score of the fitted dose curve at least 0.9, where 1 is the maximum; inactive = score below 0.9.
# Tests used:
# [1] = ATG_CRE_CIS: Attagene CIS-FACTORIAL HepG2 Assay for human cAMP Responsive Element (CRE) binding protein 3 (AID 2282926); conditions: HepG2 CRE cis-reporter, Attagene multiplexed mRNA; actives raise or lower the signal
# Outline: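 HepG2 cells transiently transfected with a multiplexed reporter library (CRE-driven unit among them) were dosed for 24 h. Reporter mRNA was quantified by RT-PCR, fluorescent labelling, HpaI digestion and capillary electrophoresis, with bidirectional fitting against DMSO baseline.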
# [2] = biological target: CCAAT/enhancer-binding protein beta (Homo sapiens) (UniProt P17676); assay: ATG_C_EBP_CIS: Attagene CIS-FACTORIAL HepG2 Assay for human CCAAT/Enhancer Binding Protein (C/EBP) beta (AID 2282927); conditions: HepG2 Attagene cis-factorial transcription factor reporter; actives raise or lower the signal
# Sequence of CCAAT/enhancer-binding protein beta (Homo sapiens) (P17676 whole entry, looked up): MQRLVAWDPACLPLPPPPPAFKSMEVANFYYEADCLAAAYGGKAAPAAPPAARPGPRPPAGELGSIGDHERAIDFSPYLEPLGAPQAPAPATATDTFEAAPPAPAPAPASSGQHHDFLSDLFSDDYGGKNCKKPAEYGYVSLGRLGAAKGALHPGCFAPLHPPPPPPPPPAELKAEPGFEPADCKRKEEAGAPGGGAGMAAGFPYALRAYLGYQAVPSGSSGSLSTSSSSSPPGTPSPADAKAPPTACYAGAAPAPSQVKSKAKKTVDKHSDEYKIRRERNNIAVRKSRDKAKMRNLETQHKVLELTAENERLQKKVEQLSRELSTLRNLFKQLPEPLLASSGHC
# Outline: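 RT-PCR/capillary electrophoresis fluorescence of reporter mRNA, 24 h post-dose, in HepG2 cells carrying transfected cis-promoter reporter units. Bidirectional curve fitting against DMSO baseline captures gain or loss of signal.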
# [3] = ATG_CMV_CIS: Attagene CIS-FACTORIAL HepG2 Assay for human CMV (Internal Marker) (AID 2282928); conditions: HepG2 CMV promoter reporter, transcription factor profiling; actives raise or lower the signal;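 also: endpoint acts as a background internal control marker rather than a target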
# Outline: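 HepG2 cells transiently transfected with multiple cis-regulated reporter units; 24 h compound exposure. Reporter mRNA quantified by RT-PCR, 6-FAM primer-extension labeling, HpaI digestion and capillary electrophoresis; bidirectional fitting against DMSO baseline.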
# [4] = ATG_DR4_LXR_CIS: Attagene CIS-FACTORIAL HepG2 Assay for human Liver X Receptor (LXR), DR4 submotif (AID 2282929); conditions: HepG2 Attagene DR4 cis-reporter, mRNA transcription; actives raise or lower the signal
# Outline: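 Transiently transfected HepG2 liver cells; cis-regulated reporters; 24 h dosing. RT-PCR plus CE read-out of reporter mRNA. DMSO baseline, bidirectional curve fitting.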
# [5] = ATG_AP_1_CIS: Attagene CIS-FACTORIAL HepG2 Assay for human Activator Protein 1 (AP-1) (AID 2282931); conditions: HepG2 Attagene cis-factorial AP-1 reporter mRNA; actives raise or lower the signal
# Outline: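 We transfected HepG2 cells transiently with a set of cis-regulated reporter transcription units, dosed them for 24 h, and quantified reporter mRNA via RT-PCR and capillary electrophoresis, scoring gain or loss of signal relative to DMSO.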
# [6] = ATG_AP_2_CIS: Attagene CIS-FACTORIAL HepG2 Assay for human Activator Protein 2 (AP-2) (AID 2282932); conditions: HepG2 AP-2 cis-reporter, Attagene transcription factor profiling; actives raise or lower the signal
# Outline: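 Bidirectional curve fitting against DMSO was applied to reporter mRNA signals from HepG2 cells 24 h after dosing. Cis-promoter reporter units, transiently transfected, were read by RT-PCR plus capillary electrophoresis.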
# [7] = ATG_BRE_CIS: Attagene CIS-FACTORIAL HepG2 Assay for human Bone Morphogenetic Protein (BMP) Response Element (BRE) (AID 2282933); conditions: HepG2 BMP response element reporter, Attagene transcription factor profiling; actives raise or lower the signal
# Outline: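 A HepG2 multiplex reporter system measured inducible reporter mRNA 24 h post-dosing. Detection: RT-PCR, 6-FAM primer extension, HpaI digestion, capillary electrophoresis. Activity fitted bidirectionally relative to DMSO.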
# [8] = biological target: Retinoic acid receptor alpha (Homo sapiens) (UniProt P10276); assay: ATG_DR5_RAR_CIS: Attagene CIS-FACTORIAL HepG2 Assay for human Retinoic Acid Receptor Alpha (RARE), DR5 submotif (AID 2282934); conditions: HepG2 Attagene cis-factorial RARE DR5 reporter, mRNA; actives raise or lower the signal;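 as to AC50: reporter responds to endogenous RAR alpha beta and gamma in HepG2 not RARA alone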
# Sequence of Retinoic acid receptor alpha (Homo sapiens) (P10276 whole entry, looked up): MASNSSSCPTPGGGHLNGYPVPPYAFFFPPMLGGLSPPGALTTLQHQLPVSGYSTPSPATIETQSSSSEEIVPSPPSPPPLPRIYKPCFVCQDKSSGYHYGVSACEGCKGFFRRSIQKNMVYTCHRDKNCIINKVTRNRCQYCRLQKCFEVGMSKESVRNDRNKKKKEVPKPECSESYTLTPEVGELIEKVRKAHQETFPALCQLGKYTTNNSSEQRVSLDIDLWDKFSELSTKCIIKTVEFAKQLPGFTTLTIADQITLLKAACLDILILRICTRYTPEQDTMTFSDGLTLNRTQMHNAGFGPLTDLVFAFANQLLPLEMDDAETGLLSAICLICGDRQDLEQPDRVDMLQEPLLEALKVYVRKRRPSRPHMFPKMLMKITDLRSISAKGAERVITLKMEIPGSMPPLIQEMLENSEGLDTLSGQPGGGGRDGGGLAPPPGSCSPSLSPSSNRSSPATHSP
# Outline: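 HepG2 cells transiently transfected with multiplexed reporter units under cis (DR5 RARE) promoters, so endogenous transcription factor activity is measured. After 24 h compound exposure, reporter mRNA is quantified by RT-PCR with fluorescent labelling and capillary electrophoresis; bidirectional fitting versus DMSO.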
# [9] = biological target: Aryl hydrocarbon receptor (Homo sapiens) (UniProt P35869); assay: ATG_Ahr_CIS: Attagene CIS-FACTORIAL HepG2 Assay for human Aryl Hydrocarbon Receptor (Ahr) (AID 2282930); conditions: HepG2 AhR cis-factorial reporter transcription; actives raise or lower the signal
# Sequence of Aryl hydrocarbon receptor (Homo sapiens) (P35869 whole entry, looked up): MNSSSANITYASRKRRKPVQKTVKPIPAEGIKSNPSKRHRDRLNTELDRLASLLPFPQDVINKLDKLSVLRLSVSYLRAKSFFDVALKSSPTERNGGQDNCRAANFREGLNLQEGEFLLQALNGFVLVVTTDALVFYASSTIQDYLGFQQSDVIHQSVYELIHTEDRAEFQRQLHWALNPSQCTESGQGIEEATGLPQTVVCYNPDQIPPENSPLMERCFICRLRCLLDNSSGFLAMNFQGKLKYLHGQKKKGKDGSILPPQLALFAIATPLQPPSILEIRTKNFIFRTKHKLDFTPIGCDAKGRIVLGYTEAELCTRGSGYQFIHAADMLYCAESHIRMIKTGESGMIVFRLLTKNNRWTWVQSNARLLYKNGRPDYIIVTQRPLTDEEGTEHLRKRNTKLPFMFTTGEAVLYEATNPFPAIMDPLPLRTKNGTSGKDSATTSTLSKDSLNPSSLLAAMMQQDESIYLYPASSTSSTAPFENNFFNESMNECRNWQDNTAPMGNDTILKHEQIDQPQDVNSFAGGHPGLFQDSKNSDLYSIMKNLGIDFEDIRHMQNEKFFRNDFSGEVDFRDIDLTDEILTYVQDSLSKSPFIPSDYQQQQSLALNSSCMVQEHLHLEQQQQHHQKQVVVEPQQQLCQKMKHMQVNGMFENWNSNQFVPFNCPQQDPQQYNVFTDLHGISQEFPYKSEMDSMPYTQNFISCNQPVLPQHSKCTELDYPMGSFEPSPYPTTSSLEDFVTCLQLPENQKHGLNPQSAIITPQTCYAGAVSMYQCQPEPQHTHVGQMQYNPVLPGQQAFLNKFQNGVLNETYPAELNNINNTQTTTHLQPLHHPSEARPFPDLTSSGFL
# Outline: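 HepG2 cells transiently transfected with cis-element-driven multiplexed reporter transcription units; endogenous transcription factor activity measured as reporter mRNA 24 h after dosing. RT-PCR, 6-FAM labelling, HpaI digestion, capillary electrophoresis; bidirectional fitting versus DMSO baseline.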
smiles,measurement,setting,value
O=C(O)C(F)(F)OC(F)(F)C(F)(F)OC(F)(F)F,outcome,[1],inactive
same,outcome,[2],inactive
same,outcome,[3],inactive
same,outcome,[4],inactive
same,outcome,[5],inactive
same,outcome,[6],inactive
same,outcome,[7],inactive
same,outcome,[8],inactive
NC(=O)C(F)(F)C(F)(F)F,outcome,[1],inactive
same,outcome,[2],inactive
same,outcome,[3],inactive
same,outcome,[4],inactive
same,outcome,[9],inactive
same,outcome,[5],inactive
same,outcome,[6],inactive
same,outcome,[7],inactive
same,outcome,[8],inactive
CCCCOCC1CO1 (stereo not drawn),outcome,[1],inactive
same,outcome,[2],inactive
same,outcome,[3],inactive
same,outcome,[4],inactive
same,outcome,[5],inactive
same,outcome,[6],inactive
same,outcome,[7],inactive
same,outcome,[8],inactive
CCOP(=S)(NC(C)C)Oc1ccccc1C(=O)OC(C)C (stereo not drawn),outcome,[1],inactive
same,outcome,[2],inactive
same,outcome,[3],inactive
same,AC50,[4],26.5 µM (active)
same,outcome,[5],inactive
same,outcome,[6],inactive
same,outcome,[7],inactive
same,outcome,[8],inactive
Cc1cc(C)c(C(=O)P(=O)(c2ccccc2)c2ccccc2)c(C)c1,outcome,[1],inactive
same,outcome,[2],inactive
same,outcome,[3],inactive
same,AC50,[4],11.5 µM (active)
same,outcome,[5],inactive
same,AC50,[6],59.3 µM (active)
same,outcome,[7],inactive
same,outcome,[8],inactive
ClC(Cl)=C(c1ccc(Cl)cc1)c1ccccc1Cl,outcome,[1],inactive
same,outcome,[2],inactive
same,AC50,[3],36.5 µM (active)
same,AC50,[4],27.3 µM (active)
same,AC50,[5],57.5 µM (active)
same,outcome,[6],inactive
same,outcome,[7],inactive
same,AC50,[8],27 µM (active)
C=CC(=O)OCC(F)(F)C(F)F,outcome,[1],inactive
same,outcome,[2],inactive
same,AC50,[3],150 µM (active)
same,AC50,[4],67 µM (active)
same,outcome,[9],inactive
same,outcome,[5],inactive
same,outcome,[6],inactive
same,outcome,[7],inactive
same,outcome,[8],inactive
N#C/C=C/c1ccccc1,outcome,[1],inactive
same,outcome,[2],inactive
same,outcome,[3],inactive
same,outcome,[4],inactive
same,outcome,[5],inactive
same,outcome,[6],inactive
same,outcome,[7],inactive
same,outcome,[8],inactive
CC(C)Nc1ccc(Nc2ccccc2)cc1,outcome,[1],inactive
same,outcome,[2],inactive
same,AC50,[3],60 µM (active)
same,AC50,[4],32.4 µM (active)
same,AC50,[5],60 µM (active)
same,outcome,[6],inactive
same,outcome,[7],inactive
same,outcome,[8],inactive
COP(=O)(O)OC,outcome,[1],inactive
same,outcome,[2],inactive
same,outcome,[3],inactive
same,outcome,[4],inactive
same,outcome,[9],inactive
same,outcome,[5],inactive
same,outcome,[6],inactive
same,outcome,[7],inactive
same,outcome,[8],inactive
N#Cc1cc([N+](=O)[O-])ccc1N,outcome,[1],inactive
same,outcome,[2],inactive
same,outcome,[3],inactive
same,outcome,[4],inactive
same,AC50,[9],2.51 µM (active)
same,outcome,[5],inactive
same,outcome,[6],inactive
same,outcome,[7],inactive
same,outcome,[8],inactive
Cn1[nH]nnc1=S,outcome,[1],inactive
same,outcome,[2],inactive
same,outcome,[3],inactive
same,outcome,[4],inactive
same,outcome,[5],inactive
same,outcome,[6],inactive
same,outcome,[7],inactive
same,outcome,[8],inactive
CCOP(=O)(O)C(N)=O,outcome,[1],inactive
same,outcome,[2],inactive
same,outcome,[3],inactive
same,outcome,[4],inactive
same,outcome,[5],inactive
same,outcome,[6],inactive
same,outcome,[7],inactive
same,outcome,[8],inactive
O=C(CBr)OCc1ccccc1,outcome,[1],inactive
same,outcome,[2],inactive
same,outcome,[3],inactive
same,outcome,[4],inactive
same,outcome,[5],inactive
same,outcome,[6],inactive
same,outcome,[7],inactive
same,outcome,[8],inactive
CCCCOCCOP(=O)(OCCOCCCC)OCCOCCCC,outcome,[1],inactive
same,outcome,[2],inactive
same,outcome,[3],inactive
same,outcome,[4],inactive
same,outcome,[5],inactive
same,outcome,[6],inactive
same,outcome,[7],inactive
same,outcome,[8],inactive
O=c1ssc(Cl)c1Cl,AC50,[1],50.9 µM (active)
same,AC50,[2],53.4 µM (active)
same,outcome,[3],inactive
same,AC50,[4],52.7 µM (active)
same,outcome,[5],inactive
same,outcome,[6],inactive
same,outcome,[7],inactive
same,outcome,[8],inactive
CCOP(=S)(OCC)SCS(=O)(=O)CC,outcome,[1],inactive
same,outcome,[2],inactive
same,outcome,[3],inactive
same,outcome,[4],inactive
same,outcome,[5],inactive
same,outcome,[6],inactive
same,outcome,[7],inactive
same,outcome,[8],inactive
O=S(=O)(c1ccc(O)cc1)c1ccc(O)cc1,outcome,[1],inactive
same,outcome,[2],inactive
same,outcome,[3],inactive
same,outcome,[4],inactive
same,outcome,[5],inactive
same,outcome,[6],inactive
same,outcome,[7],inactive
same,outcome,[8],inactive
NNC(N)=S,outcome,[1],inactive
same,outcome,[2],inactive
same,outcome,[3],inactive
same,outcome,[4],inactive
same,outcome,[5],inactive
same,outcome,[6],inactive
same,outcome,[7],inactive
same,outcome,[8],inactive
O=c1[nH]c2ccccc2c(=O)o1,outcome,[1],inactive
same,outcome,[2],inactive
same,outcome,[3],inactive
same,outcome,[4],inactive
same,outcome,[5],inactive
same,outcome,[6],inactive
same,outcome,[7],inactive
same,outcome,[8],inactive
COP(N)(=S)OC,outcome,[1],inactive
same,outcome,[2],inactive
same,outcome,[3],inactive
same,outcome,[4],inactive
same,outcome,[5],inactive
same,outcome,[6],inactive
same,outcome,[7],inactive
same,outcome,[8],inactive
O=S(=O)(F)C(F)(F)C(F)(F)C(F)(F)C(F)(F)C(F)(F)C(F)(F)C(F)(F)C(F)(F)F,outcome,[1],inactive
same,outcome,[2],inactive
same,outcome,[3],inactive
same,outcome,[4],inactive
same,outcome,[5],inactive
same,outcome,[6],inactive
same,outcome,[7],inactive
same,outcome,[8],inactive
Clc1ccc(Oc2ccccc2)cc1,outcome,[1],inactive
same,outcome,[2],inactive
same,outcome,[3],inactive
same,outcome,[4],inactive
same,outcome,[9],inactive
same,outcome,[5],inactive
same,outcome,[6],inactive
same,outcome,[7],inactive
same,outcome,[8],inactive
CCOC(=O)c1ccccc1N,outcome,[1],inactive
same,outcome,[2],inactive
same,outcome,[3],inactive
same,outcome,[4],inactive
same,outcome,[9],inactive
same,outcome,[5],inactive
same,outcome,[6],inactive
same,outcome,[7],inactive
same,outcome,[8],inactive
O=C(O)C=CC(F)(C(F)(F)F)C(F)(F)F,outcome,[1],inactive
same,outcome,[2],inactive
same,outcome,[3],inactive
same,outcome,[4],inactive
same,outcome,[5],inactive
same,outcome,[6],inactive
same,outcome,[7],inactive
same,outcome,[8],inactive
O=C(O)CF,outcome,[1],inactive
same,outcome,[2],inactive
same,outcome,[3],inactive
same,outcome,[4],inactive
same,outcome,[5],inactive
same,outcome,[6],inactive
same,outcome,[7],inactive
O=NN1CCCC1,outcome,[1],inactive
same,outcome,[2],inactive
same,outcome,[3],inactive
same,outcome,[4],inactive
same,outcome,[9],inactive
same,outcome,[5],inactive
same,outcome,[6],inactive
same,outcome,[7],inactive
same,outcome,[8],inactive
CC1=C(C(=O)Nc2ccccc2)S(=O)(=O)CCO1,outcome,[1],inactive
same,outcome,[2],inactive
same,AC50,[3],45.4 µM (active)
same,AC50,[4],44.3 µM (active)
same,AC50,[5],66.8 µM (active)
same,AC50,[6],18.1 µM (active)
same,AC50,[7],6.73 µM (active)
same,outcome,[8],inactive
C/C(=N\NC(=O)Nc1cc(F)cc(F)c1)c1ncccc1C(=O)O,outcome,[1],inactive
same,outcome,[2],inactive
same,outcome,[3],inactive
same,outcome,[4],inactive
same,outcome,[5],inactive
same,outcome,[6],inactive
same,outcome,[7],inactive
O=C(O)C(F)(F)C(F)(F)C(=O)O,outcome,[1],inactive
same,outcome,[2],inactive
same,outcome,[3],inactive
same,outcome,[4],inactive
same,outcome,[5],inactive
same,outcome,[6],inactive
same,outcome,[7],inactive
same,outcome,[8],inactive
CC(=O)CCc1ccc2c(c1)OCO2,outcome,[1],inactive
same,outcome,[2],inactive
same,outcome,[3],inactive
same,outcome,[4],inactive
same,outcome,[5],inactive
same,outcome,[6],inactive
same,outcome,[7],inactive
same,outcome,[8],inactive
N#Cc1ccc(O)cc1,outcome,[1],inactive
same,outcome,[2],inactive
same,outcome,[3],inactive
same,outcome,[4],inactive
same,outcome,[9],inactive
same,outcome,[5],inactive
same,outcome,[6],inactive
same,outcome,[7],inactive
same,outcome,[8],inactive
Nc1ccc(Sc2ccc(N)cc2)cc1,outcome,[1],inactive
same,outcome,[2],inactive
same,outcome,[3],inactive
same,outcome,[4],inactive
same,outcome,[5],inactive
same,outcome,[6],inactive
same,outcome,[7],inactive
same,outcome,[8],inactive
CC(O)C#N (stereo not drawn),outcome,[1],inactive
same,outcome,[2],inactive
same,outcome,[3],inactive
same,outcome,[4],inactive
same,outcome,[9],inactive
same,outcome,[5],inactive
same,outcome,[6],inactive
same,outcome,[7],inactive
same,outcome,[8],inactive
CCOP(=S)(OCC)SCSc1ccc(Cl)cc1,outcome,[1],inactive
same,outcome,[2],inactive
same,outcome,[3],inactive
same,outcome,[4],inactive
same,outcome,[9],inactive
same,outcome,[5],inactive
same,outcome,[6],inactive
same,outcome,[7],inactive
same,outcome,[8],inactive

# — PubChem BioAssay (EPA / NIEHS)
